The campaign covered roughly 69,000 compounds. About 8,600 (12%) showed an effect of 50% or more. The sample holds strong results, similar compounds and a random draw of the others, so the mix is not that of the screen.
Test system: Plasmodium berghei
Assay: Screen against P. berghei liver stage (PbLuc), transformed with Luciferase, at 10uM
Format: functional, HepG2
Conditions: tested at 10 uM

SMILES	INHIBITION [%]
Cc1nc(SCC(=O)Nc2ccc(C(N)=O)cc2)c(C#N)c(C)c1C	48.7
COc1ccc2cc(CN(C)CCN3CCCCC3=O)c(=O)[nH]c2c1	-15.1
Cc1ccc([C@@H]2CN(C(=O)c3ccccc3C)C[C@H]2N(C)C)cc1	39.5
COc1ccc(-c2nc(C#N)c(N(C)C)o2)cc1S(=O)(=O)N(C)C	12.8
COc1cccc(OC2CN(C(=O)c3c(C)noc3C)C2)c1	-57.7
COCC1N(C(=O)c2ccc3c(c2)OCCCO3)C2CCC1(O)CC2 (configuration not stated)	-35.3
CCCNC(=O)C(C)NC(=O)Nc1ccccc1SC(F)F (configuration not stated)	41.5
CN(c1ccncn1)C1CC2(CCN(C(=O)CCc3cccs3)C2)C1 (configuration not stated)	37.5
COC(=O)c1cccn1C1CCN(CC(=O)NC2CCCCC2)CC1	43.7
CN(Cc1n[nH]c2c1CCCC2)C(=O)c1cccc(CCC(C)(C)O)c1	48.5
O=C(O)CC(CC(=O)NCc1ccsc1)c1cccs1 (configuration not stated)	-24
FC(F)(F)c1ccc2nc([C@H]3CCN(C4CCC4)C3)[nH]c2c1	39.2
Cc1csc(N2CCN(CC(=O)Nc3cc(C)nn3C)CC2C)n1 (configuration not stated)	12.96
CCc1cccc(OCCn2cccc(C#N)c2=O)c1	68.3
CN(Cc1cscn1)C1CCCN(c2cccnn2)C1 (configuration not stated)	15.5
O=C(O)c1nnn(-c2ccc(F)c(F)c2)c1-c1ccncc1	-6.32
O=C(Cn1cccnc1=O)NC(Cc1ccsc1)c1cccnc1 (configuration not stated)	14.7
Cc1nc2cc(=O)[nH]n2c(C)c1CC(=O)NCc1ccoc1	15.465
Cc1ccc(-c2[nH]c3ccccc3c2C(=O)O)c(C)c1	31.7
COc1ccc(-c2cc3nn(CC(=O)NC(C)C)c(=O)n3c(C)n2)cc1	53.2
O=C(C[C@@H]1COC[C@H]2CN(C(=O)c3ccccn3)C[C@@H]12)N1CCCC1	6.72
Cc1cnccc1-c1cc(NCCO)nc2[nH]ccc12	58
O=C(c1ccco1)N1CC[C@H]2C[C@@H](c3nccs3)O[C@@H]2C1	-7.59
Cc1cc(Cl)c(C)c(S(=O)(=O)N2CCN(Cc3ccccn3)CC2)c1Cl	18.6
Cc1cccc(OCCC(=O)N(C)CCNS(C)(=O)=O)c1C	7.11
CO[C@H]1CCN(Cc2cnn(C)c2)[C@@H]2CN(Cc3cccnc3)C[C@H]12	0

SMILES	INHIBITION [%]
CC(C)CN1CC(C(=O)NCCNc2ncccn2)CC1=O (configuration not stated)	21.6
Cn1cc(CN2CCC(F)(F)C3(CCN(c4cccc(F)c4)C3)C2)cn1 (configuration not stated)	-0.371
Cc1nccc(C2CN(C(=O)c3cncnc3)C2)n1	-14.2
CC(=O)NCCOc1c(Cl)cccc1Cl	22
O=C(NCCC1CN(C2CCCC2)CCO1)c1c[nH]c(=O)[nH]c1=O (configuration not stated)	8.08
O=C(Cc1ccccn1)N1CCC(c2noc(-c3ccncc3)n2)CC1	-8.12
CCOc1ccnc(N2CCN(C(=O)c3ccoc3C)CC2)n1	-13.5
CC(CN1CCCC1=O)NC(=O)NCc1ccccc1-n1cccn1 (configuration not stated)	48.6
OC(CN1CCN(Cc2cccnc2)CC1)c1cccs1 (configuration not stated)	10.1
Cc1ccccc1C(C)N(C)Cc1nc2c(cnn2C)c(=O)[nH]1 (configuration not stated)	26.45
CN1CCc2nc3cc(C(=O)NCc4cccs4)ccc3c(=O)n2CC1	21.1
Cc1cccc2c1ccn2CC(=O)NC[C@@H]1CCCN2CCCC[C@H]12	51.9
CN1CCC(N(Cc2ccco2)S(=O)(=O)c2ccc(Br)cc2Cl)CC1	61.2
CC(C)C[C@H](N)COc1cccc(F)c1Oc1cccc(Cl)c1	83.3
CC(C)NC(=O)N1CCc2ncc(CN3CCOCC3)n2CC1	21.6
CN(Cc1ccco1)Cc1ccccc1CNC(=O)c1cnccn1	63.3
O=C(CO)N1CCCC(N2CCN(c3ccccc3F)CC2)C1 (configuration not stated)	65.6
CC(C)C[C@H](NCc1cc(O)c2cccc(F)c2n1)C(N)=O	3.03
CC(=O)N1CCC(c2cc(C(F)(F)F)nc3nccn23)CC1	61.9
CC1=N[C@@]2(CC[C@@H]3CN(C(=O)Nc4ccc(F)cc4)C[C@@H]32)C(=O)N1C	0.542
Cc1cc(NC(=O)CN2CCCC2c2noc(C3CC3)n2)no1 (configuration not stated)	21.6
Cc1ccc(Br)c(S(=O)(=O)NCc2ccnn2C)c1	-24.4
CN(C)c1ccc(CN(CC2CCCO2)C(=O)c2csnn2)cc1 (configuration not stated)	11.8
COc1ccc2nnc(C(=O)NC3CCCC3)nc2c1	-65.8
CCn1ncc2c1CCCC2NCc1cc(C)ccc1OC (configuration not stated)	9.14
CCN(Cc1nonc1C)C(=O)c1cc(C(F)(F)F)nn1C	29.9

SMILES	INHIBITION [%]
Cn1cc(CNC2CCCOc3c2ccc2ccccc32)cn1 (configuration not stated)	-28.7
O=C(c1cc(Cl)c2c(c1)OCO2)N1CCCC(n2cncn2)C1 (configuration not stated)	29.7
O=C(c1ccnn1COc1ccc(Cl)cc1)N1CCOCC1	50.8
Cc1nc2c(c(NC(C)C)n1)CCN(C(=O)c1cc[nH]n1)CC2	34.6
Cc1noc(C)c1CN(C)Cc1nc(N)c2ccccc2n1	20.9
O=C(NCC1CCC2(CCNCC2)CO1)c1ccno1 (configuration not stated)	5.36
Cn1cc(CN2CCCC(CCc3ccc(F)cc3F)C2)cn1 (configuration not stated)	43
CN(C)CCN1C(=O)C[C@@H]2[C@@H]1CCN2S(=O)(=O)c1ccccc1	-71.3
c1cc(CN2CC[C@@H]3[C@@H](CO[C@H]3CN3CCOCC3)C2)cs1	-20.1
O=C(CCC1CCCO1)N1CCc2nc(-c3cnccn3)nc(O)c2C1 (configuration not stated)	-22.6
CCC(C)c1noc(C2CCN(C(=O)Cn3nc(C)cc3C)CC2)n1 (configuration not stated)	40.8
COCC(=O)N1CCC2(CC1)CN(CC1CC1)c1ccc(F)cc12	77.4
CN(Cc1ccco1)[C@@H]1CN(Cc2ccc(F)cc2)C[C@@H]2CCCO[C@@H]21	31.8
Cc1cc(C)n(CCCN(C)c2cc(N(C)C)ncn2)n1	28.2
CN1CC2(CCCN(Cc3ccc(Oc4ccccc4)cc3)C2)OC1=O (configuration not stated)	55
O=S(=O)(NCC1COc2ccccc2C1)N1CCCC1 (configuration not stated)	-30
O=C(O)c1ccccc1-n1cc(CN2CCOC(c3cc[nH]n3)C2)cn1 (configuration not stated)	20.7
COC1COC2(CCN(CC3CCOCC3)CC2)C1 (configuration not stated)	14
Cc1ccc(S(=O)(=O)N(CCO)C2CC2)cc1N(C)C	21.3
CC(=O)N1CC2(CCN(C(=O)C3CC3)CC2)c2cc(C)ccc21	84.5
O=C([C@H]1C[C@H]2OCC[C@H]2N(CCc2ccccc2)C1)N1CCCO1	43.9
CS(=O)(=O)CCN(CCCO)C1CCc2ccccc21 (configuration not stated)	18.3
Cc1n[nH]c(-c2ccc(NC(=O)C(C)N3CCN(C)CC3)cc2)n1 (configuration not stated)	-27.4
Cc1nn(C)c(C)c1C1CCCN1Cc1nc2ccccc2n1C (configuration not stated)	-55.4
O=C(c1cnc(O)c(Cl)c1)N1CCCC(c2nccs2)C1 (configuration not stated)	26.9
CN1CCN(Cc2cn3c(n2)CN(C(=O)c2ccco2)CC3)CC1	17.4

SMILES	INHIBITION [%]
Cc1ccc(C(=O)NCCNCC2CNc3ccnn3C2)cc1F (configuration not stated)	59.3
CC(C)Cn1cc(NCc2cscn2)cn1	-24.5
COCCc1noc(CNC2CCCN(c3cccnn3)C2)n1 (configuration not stated)	21.8
Cn1ccc(C(=O)NCc2ccc(Cn3ccnc3)cc2)cc1=O	-7.17
CCc1ccc(CN2CCN(c3ccc(Cl)nn3)CC2)nc1	-7.94
CS(=O)(=O)N1CCC2(CC1)CC(NCc1ccccn1)c1ccccc12 (configuration not stated)	45.7
CC(CNC(=O)Nc1cn[nH]c1)N1CCCC1 (configuration not stated)	-21.9
CCN(Cc1ccncc1)C(=O)C(C)n1ccnc1C(C)C (configuration not stated)	10.3
Cc1nc(CN2CCC(N(C)Cc3nnc(C4CC4)n3C)C2)cs1 (configuration not stated)	7.12
CC(C)Cc1noc(CN2CCN(C(=O)c3ccccc3F)CC2)n1	-19.4
c1ccc2sc(N3CCC4(CCCN4Cc4ncc[nH]4)CC3)nc2c1	51.6
CC(C)(C)c1c[nH]c([C@@H]2COCCN2C2CCC2)n1	23
CC(=O)NC1CCN(c2cc(-c3ccccc3)nc3c(C)c(C)nn23)C1 (configuration not stated)	-3.58
Cc1cc(-c2nccs2)nc(C2CCN(Cc3cccs3)CC2)n1	50.8
CCc1cc(NCCNC(C)=O)nc(N2CCCC2)n1	48.2
CCCNC(=O)c1[nH]nc(C2CC2)c1Br	-59.9
COCc1ccccc1C(=O)N1CCCC(c2cc(C)[nH]n2)C1 (configuration not stated)	40.9
CC(C)c1nccn1CC(=O)Nc1ccnn1C(C)C(C)C (configuration not stated)	-5.51
CC(=O)Nc1cccc(OCCNC(=O)N(C)Cc2ccncc2)c1	57.7
CSc1ccccc1C(C(=O)O)N(C)CC1CCOCC1 (configuration not stated)	-0.27
CC(=O)N1Cc2ccccc2C[C@H]1C(=O)Nc1ccccn1	28.7
CC(C)CS(=O)(=O)CCNc1ncccn1	10.3
COc1cccc(CCC2CCCN(Cc3ncc[nH]3)C2)c1 (configuration not stated)	65.7
Cc1ccsc1[C@@H]1CCN(C(=O)c2cc3ccccc3[nH]2)C[C@H]1O	66.9
